This excerpt belongs to a sample that is enriched for hits.
Pf Dd2 growth = Plasmodium falciparum Dd2 growth inhibition; actives 4.3% (n = 120,000); Potency, µM (series often up to 28.9 µM), without a hit: at the highest dose activity, negative = inhibition, actives largely listed as inhibitors; P. falciparum Dd2 growth, SYBR Green, 72 h; active = well fitted inhibition curve with a large enough effect;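 note: plate controls were DMSO vehicle for no effect and reference drug for full effect; nearly all actives have a fitted effect of over 65% in size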
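Infected erythrocytes (Dd2, 0.3% parasitemia, 2.5% hematocrit final) are added to compound in RPMI-1640/Albumax II medium, grown 72 h at 37C in low oxygen, then lysed with saponin/Triton-X containing SYBR Green and read by fluorescence.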
An asterisk follows results filed as active; i = inactive; [ ] = dose if it differs, or a comment. Potency is the fitted concentration of half-maximal effect.

SMILES	Pf Dd2 growth
CC(=O)NCCC(=O)N1Cc2ccccc2CC2(CCCN2Cc2ccncc2)C1 (stereo not drawn)	0.4%
O=C1CCN(S(=O)(=O)c2ccccc2)CCCC(C(=O)NCCN2CCOCC2)CCN1 (stereo not drawn)	-2.0%
Cc1ccc(CCNC(=O)c2ccc3c(c2)N(Cc2cccc(F)c2)C(=O)c2ccccc2S3)cc1	2.4%
Cc1nc(-c2cccs2)cc([C@H]2CN3CC[C@H]2C[C@@H]3CNC(=O)CSCC(=O)O)n1	-4.0%
COc1ccc(Cl)cc1C(=O)N1CCCC(n2cc(-c3noc(C)n3)nn2)C1 (stereo not drawn)	i
Cc1cc(C)n(CCc2nc3c4ccccc4nc(SCc4ccc(F)cc4)n3n2)n1	-8.3%
COc1ccc(N(Cc2cccs2)C(=O)c2ccc(OC)c(Cl)c2)cc1	3.4%
Cc1cccc(OCC(=O)N2CCC(n3cc(-c4nc(C5CC5)no4)nn3)C2)c1 (stereo not drawn)	-3.3%
O=C(c1cn2c(n1)CNCC2)N1C[C@H](c2ccccc2)[C@@H]2[C@H]1C1CCN2CC1	0.4%
Cc1ccc(CNC(=O)Cn2c(=O)n(Cc3ccccc3)c(=O)c3sc4ccccc4c32)cc1	41.6%
COc1ccccc1-c1ccc2ncc(Nc3ccc4c(c3)OCO4)n2n1	-4.7%[44.1 µM]
Cc1ccc(Cl)cc1N1CCN(S(=O)(=O)c2cc(Br)cc3c2N(C(=O)C2CC2)CC3)CC1	9.2%
COc1ccc2c(=O)n(CC(=O)N3CCCOCC3)ccc2c1OC	-17.7%
COc1ccc(C(=O)N2CCC3(CC2)NC(=O)N(c2cccc(F)c2)N3)cc1	11.2µM*
Cc1ccc(-c2nc(CSc3nncn4c3cc3occc34)c(C)o2)cc1	-12.5%
Cc1ccccc1C(=O)N1CCc2nc(C(C)C)nc(-c3ccc(O)cc3)c2C1	-1.0%
COCCNC(=O)CC[C@]12CC[C@](C)(O)C[C@H]1C(C)(C)C[C@@H]2NC1CCN(C(C)=O)CC1	11.5%
COc1ccc(NC(=O)O[C@@H]2CC[C@]3(C)C(CC[C@@H](O)[C@H]3CC(=O)N3CCC[C@H]3CO)[C@]2(C)CO)cc1 (stereo partly drawn)	-20.9%
COc1ccc2c(c1)C1(CCN(S(=O)(=O)c3ccc(Cl)cc3)C1)C(=O)N2C (stereo not drawn)	i
COCCc1noc(-c2ccccc2OC2CN(C(=O)c3ccncc3)C2)n1	10µM*
CCC1CCCCN1CCCNC(=O)c1ccc2c(c1)N(Cc1ccc(Cl)cc1)C(=O)c1ccccc1S2(=O)=O (stereo not drawn)	3.98µM*
CC(=O)N1CCc2nc(C(C)C)nc(-c3ccc(O)cc3)c2C1	-13.8%[44.1 µM]
Cc1cccc(C(=O)N2CC(c3noc(C4CCCN4CC4CC4)n3)C2)c1 (stereo not drawn)	-5.9%
COc1ccc(-c2noc(CC3CCN(C(=O)c4cc(F)ccc4F)CC3)n2)cc1	-0.2%
COc1ccc(CNc2cc3c(cn2)CN(Cc2ccccc2)CCN3)cc1OC	-15.4%[44.1 µM]
SMILES	Pf Dd2 growth
CCN(CC)CCCNc1sc(S(=O)(=O)c2ccccc2)nc1S(=O)(=O)c1ccc(Cl)cc1	5.62µM*
COc1cc2c(cc1OC)C(CNC(=O)c1ccc(Cl)cc1)N(C(=O)Nc1cccc(F)c1)CC2 (stereo not drawn)	-3.2%
Cc1c(C(=O)Nc2cccc(C(F)(F)F)c2)sc2nc3n(c(=O)c12)CCCC3	10µM*
C=C[C@H]1CN2CC[C@H]1C[C@@H]2CNC(=O)c1ccc(N(C)C)cc1	-5.1%[44.1 µM]
Cc1cc(C(=O)N2CCC3(CC(=O)Nc4ccccc4N3)C2)ccc1Cl (stereo not drawn)	9.2%
Cc1cc(F)ccc1OC1CN(C(=O)c2ccccn2)C1	-0.3%[44.1 µM]
C#CCNC(=O)c1cnc2cc(C)nn2c1	3.9%[44.1 µM]
O=C(Cc1c[nH]c(=O)[nH]c1=O)NC(c1cnc2ccccc2c1)C1CC(O)C1 (stereo not drawn)	-19.0%
Cc1ccsc1C(=O)Nc1ccc2c(N3CCCCC3)ncnc2c1	11.2µM*
CCc1ccc(CNC(=O)C2CCCN(c3nnc(C)c4c(C)n(-c5ccccc5)nc34)C2)cc1 (stereo not drawn)	-29.0%
C=CCN(C)C[C@H]1CN2CC[C@H]1C[C@@H]2CNC(=O)Nc1ccccc1	-16.6%[44.1 µM]
Cc1ccc(C(=O)N2CCC(Oc3ccccc3-c3nc(-c4ccncc4)no3)C2)cn1 (stereo not drawn)	i
C#C[C@H]1CN2CC[C@H]1C[C@@H]2CNS(=O)(=O)Cc1ccccc1	7.08µM*
CN(Cc1ccon1)C(=O)C1CC(=O)N(Cc2ccccn2)C1 (stereo not drawn)	-7.6%
COc1cc(CN2CCC3(CCN(CC4CC4)CC3)C(CO)C2)ccc1F (stereo not drawn)	8.91µM*
O=C(NCC1CCCCC1)C1CCN(C(=O)N2CC3CC(C2)[C@H]2CCCC(=O)N2C3)CC1 (stereo partly drawn)	i
CC(C)C[C@@H]1N[C@H](C(=O)NCC2CC2)Cc2cn(Cc3cccnc3)c3cccc1c23	-37.7%[44.1 µM]
COCCNC(=O)[C@@H]1C[C@@H](O)CN1C1CCN(C(=O)c2ccc(C(C)C)cc2)CC1	-13.9%
CCCCS(=O)(=O)c1oc(-c2ccc(F)cc2)nc1S(=O)(=O)c1ccc(C)cc1	-3.4%
CCC(Sc1nc2ccccc2c(=O)n1CCc1ccc(OC)c(OC)c1)C(=O)N(CC)CC (stereo not drawn)	-4.9%
CCCN1CCCC12Cc1ccccc1CN(C(=O)CCNC(C)=O)C2 (stereo not drawn)	-8.7%
Cc1ccc(CN2CCC(CNc3ncnc4onc(-c5ccc(Cl)cc5)c34)CC2)cc1	3.16µM*
O=C(NC1CCc2n[nH]c(=O)n2CC1)c1n[nH]c2ccccc12 (stereo not drawn)	9.5%
CC(=O)N1CCN(C(=O)C2CCNCC2)C[C@@H]1C(=O)N[C@@H](CC1CCCCC1)C(N)=O	-5.8%
COc1ccc(Nc2cc3c(cn2)NCCN(Cc2ccccc2)C3)cn1	i
SMILES	Pf Dd2 growth
Cc1cnc(C(=O)N[C@@H]2CCC[C@@H]2C(=O)NCc2ccc(F)cc2)cn1	9.8%
CC(=O)c1ccc(NC(=O)c2nc3ccccc3nc2N2CCCCC2)cc1	i
CCOc1ccc(NC(=O)N2CCc3cc(OC)c(OC)cc3C2CNC(=O)NC(C)C)cc1 (stereo not drawn)	-2.9%
Cc1ccc(-n2nc3c(N4CCCC(C(=O)NCc5ccc(Cl)cc5)C4)nnc(C)c3c2C)cc1 (stereo not drawn)	-14.3%
COc1ccc(Cl)cc1NC(=O)c1c(NCc2cccs2)sc2c1CCC(C)C2 (stereo not drawn)	12.6µM*
CCN(CC)C(=O)c1ccccc1NC(=O)c1cccc(S(=O)(=O)N2CCC(C)CC2)c1	51.7%[5.79 µM]
CCc1ccc(NC(=O)C2CCC(CNS(=O)(=O)c3ccc4c(c3)CC(C)N4C(C)=O)CC2)cc1 (stereo not drawn)	10µM*
COC[C@@H]1CN(C(=O)CC2=CCCCC2)C[C@H]1c1ccccn1	i
N#Cc1ccc(CN2CCCC3(CN[S+](=O)([O-])c4cccnc4O3)C2)cc1 (stereo not drawn)	i
CCCNC(=O)N1CCC2(CCC2NC(=O)COC)CC1 (stereo not drawn)	12.1%
Cc1ccc(CCNC(=O)c2ccc3c(c2)N(Cc2ccccc2)C(=O)c2ccccc2S3=O)cc1 (stereo not drawn)	i
CN1CCCCCC(O)c2cc(C(=O)N3CCc4ccccc43)ccc21 (stereo not drawn)	i
COc1cccc(CN2CC3(C2)C(=O)N(CCCN2CCCC2=O)C(=O)[C@@H]2C[C@@H](O)CN23)c1	20.4%
CCCNC(=O)C1COC2(CCN(C(=O)c3ccc(Cl)cc3)CC2)N1C(=O)c1cccc(OC)c1 (stereo not drawn)	i
Cc1noc([C@H]2CCN(Cc3ccsc3)C[C@H]2NC(=O)C2CC2)n1	-8.5%[5.79 µM]
